# Tb PFK inh: qHTS Assay to Find Inhibitors of T. brucei phosphofructokinase; ATP-dependent 6-phosphofructokinase (Trypanosoma brucei brucei), O15648; T. brucei PFK, ADP-Glo luminescence; Potency, µM (doses to about 57.5 µM), hits mostly inhibitors; 330,000 tested, 0.17% active; AID 485367, 2010; also: nearly all actives have a fitted effect of over 60% in size
#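 In TEA buffer at pH 8.0 with 5 mM MgCl2, enzyme (1.25 nM) converted F6P (0.5 mM) and ATP (0.1 mM) for 45 min at room temperature. ADP product was read by luciferase luminescence.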
# PGK inhibitor: qHTS Assay to Find Inhibitors of Phosphoglycerate Kinase. Phosphoglycerate kinase, glycosomal (Trypanosoma brucei brucei), P07378. 380,000 tested, 0.043% active. Potency, µM (highest dose often 57.5 µM), usual class: inhibitors. AID 602233, 2012. PGK/GAPDH coupled, Kinase-Glo luminescence, 60 min; also: nearly all actives have a fitted effect of over 60% in size
#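 Recombinant glycosomal PGK reaction used 1,3-bisphosphoglycerate generated in-well by GAPDH (100nM final) in 100mM TEA pH 7.6, 5mM MgCl2, 0.01% Tween-20. After 60 minutes at room temperature, ATP was read by Kinase-Glo Plus luminescence end-point.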
# Pin1 inh: qHTS Assay to Find Inhibitors of Pin1; Potency, µM (top dose mostly 115 µM), actives largely listed as inhibitors; 390,000 tested, 0.009% active; Peptidyl-prolyl cis-trans isomerase NIMA-interacting 1 (Homo sapiens), Q13526; Pin1 FP peptide displacement, HiFluor488, 10 min; AID 504891, 2011; active = well fitted inhibition curve with a large enough effect in the polarisation, with a control signal flat, not every such curve was filed as active; inconclusive = small, poorly fitted or top-dose-only effect, or effect the other way, or a change in a side signal; inactive = no such curve, though single readings can be large or run the other way; the % refers to the polarisation
# Target sequence (Q13526 whole entry, looked up): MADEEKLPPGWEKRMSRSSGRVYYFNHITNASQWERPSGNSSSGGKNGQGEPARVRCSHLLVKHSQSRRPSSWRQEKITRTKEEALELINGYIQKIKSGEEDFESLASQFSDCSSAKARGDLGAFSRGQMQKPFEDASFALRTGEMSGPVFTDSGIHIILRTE
# Chronic BCR inh: qHTS Assay to Find Inhibitors of Chronic Active B-Cell Receptor Signaling; Potency, µM (titrated, usually from 46.1 µM), usual class: inhibitors; ABC-DLBCL IkBa-CBG/CBR reporter, luminescence ratio, 4 h; 340,000 tested, 0.05% active; active = well fitted inhibition curve with a large enough effect in the signal ratio, with a control signal flat, not every such curve was filed as active; inconclusive = small, poorly fitted or top-dose-only effect, or effect the other way, or a change in a side signal; the % refers to the signal ratio
#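 TMD8 human ABC-DLBCL cells with doxycycline-inducible IκBα–green luciferase fusion and unfused red luciferase, in 0.5% FBS medium; compounds up to 46 uM, 4 h at 37C. Green/red luminescence ratio, filter-overlap corrected, fitted to concentration-response curves.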
# ERG Ets-DNA blk: qHTS for Small Molecule Inhibitors of the ERG Ets/DNA interaction; fluorescence polarization, His-ERG Ets domain / labelled DNA; Potency, µM (titrated, usually from 76.9 µM), actives largely listed as inhibitors; 370,000 tested, 0.028% active; Transcriptional regulator ERG (Homo sapiens), P11308; active = well fitted inhibition curve with a large enough effect in the polarisation, with a control signal flat; inconclusive = small, poorly fitted or top-dose-only effect, or effect the other way, or a change in a side signal; inactive = no such curve, though single readings can be large or run the other way; the % refers to the polarisation;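 also: polarization taken with two DNA probes labelled with fluorescein and Texas red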
# Target sequence (P11308 whole entry, looked up, the tested form may be a part): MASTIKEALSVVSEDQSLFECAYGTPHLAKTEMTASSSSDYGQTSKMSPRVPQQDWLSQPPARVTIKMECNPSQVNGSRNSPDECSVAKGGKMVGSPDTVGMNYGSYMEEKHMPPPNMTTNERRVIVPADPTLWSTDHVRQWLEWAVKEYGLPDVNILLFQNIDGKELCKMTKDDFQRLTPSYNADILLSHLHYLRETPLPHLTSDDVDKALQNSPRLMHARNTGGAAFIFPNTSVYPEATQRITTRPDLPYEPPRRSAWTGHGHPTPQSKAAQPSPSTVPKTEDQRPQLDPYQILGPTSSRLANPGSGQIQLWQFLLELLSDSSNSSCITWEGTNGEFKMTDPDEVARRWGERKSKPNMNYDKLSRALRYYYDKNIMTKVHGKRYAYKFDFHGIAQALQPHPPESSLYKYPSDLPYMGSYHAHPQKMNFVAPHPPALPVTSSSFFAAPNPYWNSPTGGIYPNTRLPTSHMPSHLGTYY
#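 His-tagged ERG Ets domain (1 uM in the protein solution; 300mM KCl, 50mM Tris-HCl, 1mM EDTA, 1mM DTT, pH 7.5) received compound, then a probe mix of 5 nM fluorescein-DNA and 100nM Texas-615-DNA. Fluorescence polarization was read for both dyes.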
# Numbers stand for hits; - = inactive; ? = inconclusive; . = not tested or not shown. This is a sample that favours compounds with a hit; in the whole collection about 0.25% have one here. Unless noted, calls follow the shape of the dose curve; as a rule, active = well fitted curve in the direction sought with a large enough effect; inconclusive = small, poorly fitted or top-dose-only effect, or another doubt; inactive = no such curve, though single readings can be large; an effect the other way counts as inactive or inconclusive.
SMILES,Tb PFK inh,PGK inhibitor,Pin1 inh,Chronic BCR inh,ERG Ets-DNA blk
N[C@@H](Cc1ccc(O)c(O)c1)C(=O)O,.,22µM,?,.,-
Cn1c(=S)[nH]c(=O)c2ncc(=O)[nH]c21,-,-,-,?,14µM
O=C(CCN1C(=O)/C(=C/c2ccc(Cl)cc2)SC1=S)Nc1cccc(C(=O)O)c1,-,?,.,-,-
NC(Cc1ccc(O)c([N+](=O)[O-])c1)C(=O)O (stereo unspecified),-,-,-,-,-
CCc1n[nH]c(=S)n1/N=C/c1ccc(N(CC)CC)cc1,-,-,-,11µM,-
COc1ccc(OC)c(S(=O)(=O)N2CCN(S(=O)(=O)c3ccc4c(c3)OCCO4)CC2)c1,.,.,-,.,.
COc1cc(/C=N/n2cnnc2)ccc1OCCOc1ccccc1,-,-,-,?,-
COc1ccc(/C=N/NC(=O)CCn2cnc(-c3ccccc3)c2-c2ccccc2)cc1,-,-,-,23µM,-
O=C(Oc1c(Cl)cc(Cl)c2cccnc12)c1cccs1,-,-,-,23µM,-
Cc1ccc(NS(=O)(=O)c2ccc3ccccc3c2)cc1C,.,.,-,.,.
O=c1[nH][nH]c2c(N=Cc3ccccc3O)ccc(F)c12,?,16µM,?,-,?
Cc1nc2cc(-c3ccccc3)sc2c(=O)n1N,-,10µM,-,?,-
O=C(Nc1ncc(Cc2ccccc2)s1)C1CCN(C(=O)c2ccco2)CC1,.,.,-,.,.
O=C(Oc1c(CN2CCOCC2)cc(Cl)c2cccnc12)c1cccs1,-,-,-,?,-
CCC(CC)C(=O)c1c[nH]c(C(=O)NN)c1,-,-,-,22µM,-
CCCCC1C(=O)CC[C@H]2[C@@H]1CC(=O)[C@@H]2C/C=C\CCCC(=O)O (stereo partly specified),-,-,-,21µM,-
O=C(c1ccco1)N1CCN(c2nc(-c3ccc(Br)cc3)cs2)CC1,.,.,-,.,.
CCc1ccc(O)c(N=Cc2ccccc2O)c1,-,-,-,?,-
Oc1ccc(Cl)cc1N=Nc1ccccc1,-,-,-,-,-
O=C(COC(=O)C1CC2C=CC1C2)NCc1ccc(F)cc1 (stereo unspecified),-,-,-,-,-
COc1ccc(NS(=O)(=O)c2ccc3ccccc3c2)c2ncccc12,-,-,-,3.2µM,-
COc1ccc(C=O)cc1OS(=O)(=O)c1ccc(NC(C)=O)cc1,-,-,-,18µM,-
O=C(/C=C\c1ccccc1OC(=O)c1ccccc1F)c1cc2ccccc2o1,-,-,-,13µM,-
O=S(=O)(NC1CCCC(NS(=O)(=O)c2c(F)cccc2F)C1)c1ccc2c(c1)OCCO2 (stereo unspecified),.,.,-,.,.
Cc1ccc2c(nc3s/c(=C\c4ccc(-c5ccccc5C(=O)O)o4)c(=O)n32)c1C,-,-,?,-,-
SMILES,Tb PFK inh,PGK inhibitor,Pin1 inh,Chronic BCR inh,ERG Ets-DNA blk
Cc1cc2oc3ccc(NCCCn4ccnc4)cc3c(=O)c2cc1C,.,-,?,.,18µM
Cc1ccc2nc(-c3cccc(NC(=O)c4cccc5c(Cl)cccc45)c3)oc2c1,.,-,-,.,-
C=CCc1ccc(OCCOc2ccc(/C=N/n3cnnc3)cc2OCC)c(OC)c1,-,-,-,23µM,-
O=C(O)c1ccc(-c2ccc(/C=c3/sc4nc5ccccc5n4c3=O)o2)cc1Cl,-,10µM,?,?,-
O=C(Nc1ccc(Cl)c(Cl)c1)c1cc(S(=O)(=O)N2CCN(c3cccc(Cl)c3)CC2)ccc1F,.,-,-,?,-
CC(=O)[C@]1(O)Cc2c(O)c3c(c(O)c2[C@@H](O[C@H]2C[C@H](N)[C@H](O)[C@H](C)O2)C1)C(=O)c1ccccc1C3=O,.,-,?,.,3.2µM
O=S(=O)(Nc1cccc2ccccc12)c1cccc2ccccc12,.,.,-,.,.
O=c1c2ccccc2nc2sc(Nc3cccc(N4CCNCC4)c3)nn12,.,.,-,.,.
COc1cccc(C(=O)Nc2sc3c(c2C(=O)O)CCCC3)c1,-,-,-,?,-
O=[N+]([O-])c1ccc(/C=N/N=C/c2ccc([N+](=O)[O-])o2)o1,-,-,-,?,-
CC(OCc1ccccc1)C(NC(=O)OC(C)(C)C)C(=O)NC1COC2CC(n3ccc(=O)[nH]c3=O)OC12 (stereo unspecified),.,.,-,.,.
COc1cccc2c1C(=O)c1c(O)c3c(c(O)c1C2=O)C[C@@](O)(C(C)=O)C[C@@H]3O[C@H]1C[C@H](N)[C@H](O)[C@H](C)O1,-,-,?,?,0.79µM
O=C(O)c1cccc(N2C(=O)/C(=C/c3ccc(SCc4ccc(Cl)cc4)o3)SC2=S)c1,-,35µM,?,-,-
Cc1ccc(CSc2nc3cccnc3n2Cc2ccc(C(=O)NCCc3cccs3)cc2)cc1,.,-,-,.,-
Cc1ccc(C)n1-n1c(C)nc2sc(-c3ccccc3)cc2c1=O,-,-,-,?,-
COc1ccc2ncnc(NCC3CCCO3)c2c1-c1ccc2c(c1)OCO2 (stereo unspecified),.,.,-,.,.
O=C(COC(=O)C1CC2C=CC1C2)NCc1ccco1 (stereo unspecified),?,32µM,?,-,-
Cc1ccc(O)c(N=Nc2ccccc2)n1,.,16µM,-,.,-
Nc1cc(S(=O)(=O)N2CCN(S(=O)(=O)c3ccc4c(c3)OCCO4)CC2)ccn1,.,.,-,.,.
COc1cccc(C(=O)Nc2sc3c(c2C#N)CCN(C(C)=O)C3)c1,-,-,-,20µM,-
O=C(CN1C(=O)c2ccccc2S1(=O)=O)Nc1cc(S(=O)(=O)N2CCOCC2)ccc1N1CCOCC1,.,.,-,.,.
COc1ccc(-c2cc3nc(C)n(N)c(=O)c3s2)cc1,-,4.5µM,-,?,-
Cc1cc2oc3ccc(NCCCN4CCOCC4)cc3c(=O)c2cc1C,.,-,-,.,-
Cc1cc(O)c(CN(C)C)c2c1C(=O)/C(=C/c1ccco1)O2,-,-,?,-,-
Cc1cc(O)c(C=O)c2c1C(=O)Oc1c(CO)c(O)c3c(c1O2)C(O)OC3=O (stereo unspecified),24µM,?,3.2µM,-,-
SMILES,Tb PFK inh,PGK inhibitor,Pin1 inh,Chronic BCR inh,ERG Ets-DNA blk
N=c1c2c(ncn1-c1ccccc1)Oc1ccc3ccccc3c1C2c1ccc2c(c1)OCCO2 (stereo unspecified),.,.,-,.,.
N#CN=c1snc(-c2ccccc2Cl)n1-c1ccccc1Cl,.,.,-,.,.
O=C1NC(=S)S/C1=C\C=C\c1ccc([N+](=O)[O-])o1,-,28µM,-,?,-
COc1ccc(NS(=O)(=O)c2ccccc2C(=O)O)cc1,.,.,-,.,.
CCCCCCCC/C=C\CCCCCCCC(=O)O,-,-,.,-,-
CCOc1cc(/C=N/NC(=O)c2ccc(-c3csc(Nc4ccc(C)cc4)n3)cc2)ccc1OCC(=O)O,?,13µM,.,?,-
